GLP-1R agonist – GLP-1 receptor (human) agonism. P43220. HEK293 GLP-1R CRE-luciferase, luminescence, 4-6 h; cells express a hypersensitive GLP-1R form. Potency, µM (doses to about 45.6 µM), for inactives: at the highest dose activation, usual class: activators. hit rate 0.007% among 380,000. AID 624172; also: % of control where 0% means no effect
GLS inhibitor – inhibitors of human glutaminase (GLS); Potency, µM (highest dose often 45.5 µM), for the others: top-dose activity change, negative = inhibition, most hits filed as inhibitors; hit rate 0.21% among 410,000; GLS enzymatic activity, qHTS titration; AID 624170; also: % is scaled to controls: 0 for no effect and ±100 for the full control effect
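Enzyme dispensed in phosphate buffer (45 mM, pH 8.2, 0.02% Tween-20), compounds pinned in, then 1 mM L-glutamine solution and the glutamate oxidase–HRP–Amplex Red mix added; fluorescence read immediately and again after 30 min at room temperature.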
GRP78 ERSR act – ER stress response induction in glioma; U87-MG GRP78 promoter luciferase reporter, 16 h; Potency, µM, for inactives: top-dose activation, usual class: activators; hit rate 0.02% among 420,000; AID 602332; also: series mostly up to about 76 µM; % of control where 0% means no effect; nearly all actives have a fitted effect of over 35% in size
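Stably transfected U87-MG human glioma cells carrying a GRP78-based luminescent sensor were seeded at 1000 cells/well, pin-dosed with compounds and incubated 16 h. Luciferase reagent was then added, and end-point luminescence was read after 10 min at room temperature.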
12-LOX inh – ALOX12 (human) lipoxygenase inhibition; Potency, µM (top dose mostly 108 µM), without a hit: top-dose activity change, negative = inhibition, hits mostly inhibitors; AID 1671190; purified 12hLO, xylenol orange hydroperoxide absorbance; hit rate 1.1% among 580,000; P18054; also: % is scaled to controls: 0 for no effect and ±100 for the full control effect
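Hydroperoxide product was detected by ferrous iron/xylenol orange as the 573 to 405 nm absorbance ratio. Arachidonic acid at 40 uM (final) was turned over for 30 min at room temperature by 150 nM human 12hLO, pH 7.0 Hepes buffer, after 15 min compound preincubation.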
GLP-1R inv ag – inverse agonists of human GLP-1 receptor; Potency, µM (series often up to 38.3 µM), without a hit: at the top dose activity change, negative = inhibition, hits mostly inhibitors; hit rate 1.6% among 410,000; P43220; AID 624417; HEK293 GLP-1R CRE-luciferase, luminescence, 24 h; GLP-1R form is constitutively active; also: % is scaled to controls: 0 for no effect and ±100 for the full control effect; nearly all actives have a fitted effect of over 55% in size
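Readout was luciferase luminescence, measured 12 min after detection reagent at room temperature. Beforehand, GLP-1R reporter HEK293 cells had sat 12 h, then received compounds for 24 hr at 37 deg C.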
PTHR1 agonist – agonists of human PTHR1 parathyroid hormone receptor; HEK293 GP2 PTHR1 cells, GloSensor cAMP luminescence, 1 h; Potency, µM (titrated, usually from 115 µM), inactives show at the highest dose activation, actives largely listed as activators; hit rate 0.075% among 410,000; also: nearly all actives have a fitted effect of over 55% in size
Target sequence (Q03431 whole entry, looked up): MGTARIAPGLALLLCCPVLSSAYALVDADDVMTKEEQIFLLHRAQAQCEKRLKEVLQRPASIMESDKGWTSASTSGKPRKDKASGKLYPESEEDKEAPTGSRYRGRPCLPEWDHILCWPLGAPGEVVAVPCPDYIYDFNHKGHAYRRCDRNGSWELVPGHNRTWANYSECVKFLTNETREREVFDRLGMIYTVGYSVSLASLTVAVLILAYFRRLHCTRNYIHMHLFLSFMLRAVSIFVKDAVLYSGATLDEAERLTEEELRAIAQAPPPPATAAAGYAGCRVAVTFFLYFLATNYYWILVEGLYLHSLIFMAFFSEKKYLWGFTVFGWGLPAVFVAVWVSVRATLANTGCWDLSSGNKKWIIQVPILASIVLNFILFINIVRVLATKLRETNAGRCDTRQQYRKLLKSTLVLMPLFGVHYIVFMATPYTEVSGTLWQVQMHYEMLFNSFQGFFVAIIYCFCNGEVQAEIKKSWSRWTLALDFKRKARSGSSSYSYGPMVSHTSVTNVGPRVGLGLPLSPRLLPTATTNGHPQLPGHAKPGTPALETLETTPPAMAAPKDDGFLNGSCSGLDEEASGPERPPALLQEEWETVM
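HEK-293-derived GP2 cells expressing PTHR1 and a GloSensor cAMP reporter, 3,000/well, plated overnight, given luciferin plus IBMX (each 0.5 mM as added) for 1 h at 37 °C, then compound for 1 h at 37 °C. Luminescence was read after 15 min at room temperature.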
Starred values were filed as active, the others as inactive; i = inactive; ? = inconclusive; . = not tested or not shown; [ ] = another dose, or the depositor's remark. In the library only some 2.3% were active in any assay of this set; here they are far more common. Calls follow the shape of the dose curve; as a rule, active = well fitted curve in the direction sought with a large enough effect; inconclusive = small, poorly fitted or top-dose-only effect, or another doubt; inactive = no such curve, though single readings can be large; an effect the other way counts as inactive or inconclusive. Potency is read from the fitted curve at half-maximal effect.

SMILES | GLP-1R agonist | GLS inhibitor | GRP78 ERSR act | 12-LOX inh | GLP-1R inv ag | PTHR1 agonist
CCOC(=O)N1CCC(N(CCN(C)C)C(=S)Nc2cc(Cl)cc(Cl)c2)CC1 | -1.4% | -2.2% | -4.9% | 4.1% | 2.9% | i
O=C1CC(=O)C(n2cncn2)C(c2ccc(Cl)cc2Cl)C1 (configuration not stated) | -5.8% | -0.3% | -4.6% | . | 0.5% | 3.3%[57.5 µM]
Cc1oc2cc(OCC(=O)NC3CC3)ccc2c(=O)c1-c1ccc(Cl)cc1 | . | . | . | -5.2% | . | .
Cc1cc(C)cc(-n2ncc3c(NCC4CCCO4)ncnc32)c1 (configuration not stated) | . | . | . | 33.8% | . | .
O=C(CSc1nnc(SCc2cccc3ccccc23)s1)N/N=C/c1c[nH]c2ccccc12 | 2.9% | -10.7% | 0.2% | -16.5% | 5.62µM* | -23.7%
O=C(N/C=N/OCc1cccc(C(F)(F)F)c1)N1OC[C@@H]2COc3ccc4ccccc4c3[C@@H]21 | -6.2% | 4.3% | 0.6% | 4.6% | 5.62µM* | i
O=C(CN1C(=O)NC(c2ccc(Cl)cc2)C2=C1COC2=O)Nc1ccc(Cl)cc1F (configuration not stated) | . | . | . | 8.91µM* | . | .
COC(=O)c1ccc2cc(C(=O)O)ccc2c1 | . | . | . | 58.4% | . | .
Cc1cc(C)c2sc(N(CCN(C)C)C(=O)c3cc(Cl)sc3Cl)nc2c1 | 5.2% | -5.6% | 3.6% | -25.9% | ? | i
CNS(=O)(=O)c1cc(NS(=O)(=O)c2cc(Cl)cc(Cl)c2)ccc1C | . | . | . | -16.0% | . | .
O=C1NC(=Nc2ccccc2Cl)S/C1=C\c1cc([N+](=O)[O-])ccc1O | -3.3% | ? | 20.1% | 31.6µM* | 12.3% | -0.8%
CN=C(NC)NCc1ccc(C(=O)OC)cc1 | . | . | . | 25.1µM* | . | .
Cc1cccnc1NC(=S)NC(=O)c1oc2ccccc2c1C | 9.2% | -1.5% | 7.3% | ? | 4.47µM* | -29.6%
CCO[C@H]1OC(C(=O)NCc2nc3ccccc3[nH]2)=C[C@@H](C2CCCCC2)[C@@H]1CCCO | 4.1% | ? | -4.1% | -0.5% | 10µM* | -5.3%
C#CCN1CCC(CN(CC)CC)CC1 | . | . | . | 18.5% | . | .
Cc1cc(Cl)ccc1NC(=S)NCc1ccccc1 | 3.4% | 19.5% | 7.4% | ? | 11.2µM* | -2.7%[57.5 µM]
Cc1ccc(NC(=O)c2cc(-c3ccc(C)o3)nc3ccccc23)cc1 | -6.8% | -19.1% | 0.7% | 4.47µM* | -15.4% | -7.4%[57.5 µM]
O=C1c2ccccc2C(=O)N1/N=C/c1ccc(O)c(O)c1 | 11.9% | 2.51µM* | 2.9% | 22.4µM* | 63.9% | -6.9%
COc1ccc(S(=O)(=O)Nc2cc(N3CCCS3(=O)=O)ccc2OC)cc1 | . | . | . | 21.3% | . | .
Clc1ccccc1C(c1ccccc1)(c1ccccc1)n1ccnc1 | 4.3% | -1.2% | ? | ? | 10µM* | i
O=C(O)c1ccc(Cl)c(S(=O)(=O)NCC2CCCO2)c1 (configuration not stated) | 2.5% | 10µM* | -4.3% | -24.7% | -1.6% | i
N#Cc1ccc(/C=N/Nc2ccc(S(N)(=O)=O)cc2[N+](=O)[O-])cc1 | . | . | . | -6.5% | . | .
CN(C)CCCN1C(=O)c2cccc3c(Br)ccc(c23)C1=O | -2.7% | -1.9% | 5.0% | -6.1% | ? | i
Cc1cccc(NS(=O)(=O)c2ccc(NC(=O)CN(c3cc([N+](=O)[O-])ccc3C)S(C)(=O)=O)cc2)c1 | -28.6% | 1.7% | -3.8% | ? | ? | -21.6%
CN(Cc1cc(=O)n2cc(Cl)ccc2n1)Cc1ccc(F)cc1F | . | . | . | 14.8% | . | .
SMILES | GLP-1R agonist | GLS inhibitor | GRP78 ERSR act | 12-LOX inh | GLP-1R inv ag | PTHR1 agonist
N#C/C(=N\Nc1ccc(S(=O)(=O)N2CCCCCC2)cc1)C(N)=S | 14.7% | -17.6% | 3.0% | ? | ? | -10.9%
CCN(CC)C(=O)CC(C#N)(CC(=O)N(CC)CC)c1nc2ccccc2s1 | . | . | . | 4.6% | . | .
CC(C)C1=CC2=CC[C@@H]3[C@](C)(CCC[C@@]3(C)C(=O)O)[C@H]2CC1 | -2.1% | 14.1µM* | -0.6% | 45.2%[176 µM] | . | .
CN(C)CCN(C(=O)c1ccc2ccccc2c1)c1nc2ccc(F)cc2s1 | -1.5% | -2.3% | 0.2% | . | -15.6% | -23.4%
CCCC(=O)NC(=S)Nc1ccc(S(=O)(=O)N2CCc3ccccc32)cc1 | 18.6% | 0.2% | -1.1% | 0.0% | 8.91µM* | -15.9%
COCCCNC(=O)CCc1ncc(-c2ccc(F)cc2F)o1 | . | . | . | 20.7% | . | .
S=C(NCCCc1ccccc1)Nc1ccccc1 | 0.7% | -1.1% | 3.8% | ? | ? | i
Cc1cc(C)c(NC(=S)NCCO)c(C)c1 | -3.3% | -4.3% | -3.9% | 8.5% | 15.6% | -21.1%
COc1cccc2cc(-c3cc(=O)oc4ccc(OC(C)=O)cc34)oc12 | . | . | . | 8.6% | . | .
O=C(Nc1ccc(Cl)c(Cl)c1)Nc1ccon1 | 5.3% | -5.5% | -1.2% | 11.7% | 7.94µM* | i
Cc1oc2c(c1C(=O)N1CCN(C3CCCC3)CC1)CN(Cc1cccc(F)c1)CC2 | . | . | . | 8.91µM* | . | .
Cn1cc(CN2CCC(C(=O)Nc3ccc(Oc4ccccc4F)cc3)CC2)cn1 | -3.0% | -11.4% | -1.4% | 5.1% | 11.2µM* | i
C#CCN(Cc1ccc(C)cc1)C(=O)CCC(=O)CCC(=O)c1ccc(C)s1 | . | . | . | -12.4% | . | .
O=C(CCN1CCC(c2ccccc2)C1)c1ccc2ccccc2c1 (configuration not stated) | . | . | . | 15.8µM* | . | .
O=C(O)c1cc(=O)c2c3nc4ccccc4oc-3cc(=O)c2[nH]1 | -0.8% | 28.2µM* | -0.7% | . | . | .
Brc1cccc(/C=N/Nc2ccc3ccccc3c2)c1 | . | . | . | 5.62µM* | . | .
Cn1c(-c2cc3c(C(F)(F)F)nn(C)c3s2)n[nH]c1=S | 0.5% | -12.4% | -2.4% | ? | 3.0% | i
C#Cc1cccc(NC(=O)C(C)OCC)c1 (configuration not stated) | . | . | . | 0.3% | . | .
CCCCN(c1ccccc1)S(=O)(=O)N(C)C | -0.3% | -9.9% | -2.5% | -6.9% | -11.3%[7.66 µM] | i
